# Measurements taken from PubChem BioAssay.
# Active and inactive are the calls of the source. Unless noted, how the calls were made is not given here.
# Key:
# [1] = resazurin metabolic signal in HepG2 cells – cell-based, resazurin fluorescence, 24 h, PK04 Diversity Set, profiling panel (AID 1172); conditions: HepG2 viability, higher = more signal
# [2] = budding yeast growth changes without added modifier – OD600, strain BY4716, 24 h, basal condition, primary screen (AID 1173); conditions: S. cerevisiae BY4716 growth, OD600, 24 h; higher = more signal, called active from +8 up or from −8 down
# [3] = viability profiling in MM1S myeloma cells – cell-based, resazurin fluorescence, basal, 24 h, PK04 Diversity Set, profiling panel (AID 1174); conditions: higher = more signal, called active from +8 up or from −8 down;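 further: MM1S multiple myeloma cell line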
# [4] = biological target: Dihydroorotate dehydrogenase (quinone), mitochondrial (Plasmodium falciparum (isolate 3D7)) (UniProt Q08210); assay: inhibition of P. falciparum DHODH – biochemical, C-terminal His tag, absorbance 600 nm, primary screen (AID 1175); conditions: PfDHODH enzyme, DCIP absorbance 600 nm; higher = more signal, called active from +8 up or from −8 down;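 further: recombinant parasite enzyme with a five histidine tag at its C terminus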
# Sequence of Dihydroorotate dehydrogenase (quinone), mitochondrial (Plasmodium falciparum (isolate 3D7)) (Q08210 whole entry, looked up): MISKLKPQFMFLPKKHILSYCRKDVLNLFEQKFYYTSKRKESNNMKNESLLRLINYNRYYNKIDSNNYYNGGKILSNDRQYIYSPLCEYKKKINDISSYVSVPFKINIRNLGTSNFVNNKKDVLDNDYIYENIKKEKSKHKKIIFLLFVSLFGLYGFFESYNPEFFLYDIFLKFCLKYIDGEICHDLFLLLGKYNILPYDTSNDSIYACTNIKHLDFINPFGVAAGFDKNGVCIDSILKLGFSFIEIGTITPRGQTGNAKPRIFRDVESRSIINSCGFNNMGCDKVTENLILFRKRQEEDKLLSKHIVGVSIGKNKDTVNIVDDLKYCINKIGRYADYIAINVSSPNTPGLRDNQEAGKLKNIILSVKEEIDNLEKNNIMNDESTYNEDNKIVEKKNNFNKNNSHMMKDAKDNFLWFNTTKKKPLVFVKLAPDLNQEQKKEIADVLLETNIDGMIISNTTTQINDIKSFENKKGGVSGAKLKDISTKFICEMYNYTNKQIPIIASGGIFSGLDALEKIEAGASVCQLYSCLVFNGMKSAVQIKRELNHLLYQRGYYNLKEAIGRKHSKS
# [5] = inhibition of PAO1 biofilm formation – strain PAO1, LB-PBS medium, absorbance 600 nm, primary screen (AID 1176); conditions: P. aeruginosa PAO1 growth/biofilm, A600, 12 h; higher = more signal
# [6] = growth modulation of vineyard yeast isolate – strain RM11-1a, OD600, basal, 24 h, primary screen (AID 1177);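 further: cultures grown under basal conditions with no added stressor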; conditions: S. cerevisiae RM11-1a growth, OD600, 24 h; higher = more signal, called active from +8 up or from −8 down
# [7] = growth of efflux-deficient E. coli DRC39 – strain DRC39, OD650, 24 h, E. coli filamentation inducers, primary screen (AID 1178);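 further: growth measured as culture turbidity by optical density at 650 nm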; conditions: E. coli DRC39 acrAB, higher = more signal, called active from +8 up or from −8 down
# [8] = growth of efflux-deficient E. coli DRC39 – strain DRC39, OD650, 48 h, E. coli filamentation inducers, primary screen (AID 1179);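 further: screen aims at cell division blockers that make cells filament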; conditions: E. coli DRC39 delta-acrAB growth, higher = more signal, called active from +8 up or from −8 down
# [9] = viability profiling in RPMI8226 myeloma cells – cell-based, resazurin fluorescence, basal, 24 h, PK04 Diversity Set, profiling panel (AID 1180); conditions: higher = more signal;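 further: RPMI8826 multiple myeloma cell line at 5000 cells per well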
# [10] = biological target: E3 ubiquitin-protein ligase XIAP (Homo sapiens) (UniProt P98170); assay: small molecules binding XIAP protein – biophysical, small-molecule microarray, fluorescence 635 nm, primary screen (AID 1181); conditions: higher = more signal;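 further: score merges 667 nm emission and signal to noise over triplicate slides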
# Sequence of E3 ubiquitin-protein ligase XIAP (Homo sapiens) (P98170 whole entry, looked up, the tested form may be a part): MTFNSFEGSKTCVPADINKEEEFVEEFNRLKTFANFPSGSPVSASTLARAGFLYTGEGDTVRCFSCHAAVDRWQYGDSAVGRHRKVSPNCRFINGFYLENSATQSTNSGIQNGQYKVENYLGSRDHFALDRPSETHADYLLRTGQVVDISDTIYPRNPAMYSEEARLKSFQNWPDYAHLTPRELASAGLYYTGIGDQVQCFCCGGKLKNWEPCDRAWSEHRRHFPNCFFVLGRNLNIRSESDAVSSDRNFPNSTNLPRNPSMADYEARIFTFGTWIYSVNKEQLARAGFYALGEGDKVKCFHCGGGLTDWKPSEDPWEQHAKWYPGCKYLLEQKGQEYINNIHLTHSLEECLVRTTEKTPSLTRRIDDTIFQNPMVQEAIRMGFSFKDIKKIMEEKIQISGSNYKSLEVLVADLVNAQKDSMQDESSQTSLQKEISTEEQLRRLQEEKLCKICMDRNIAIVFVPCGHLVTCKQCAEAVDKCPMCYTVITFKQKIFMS
# [11] = tested on: XIP peptide (Xip251-270) binding; assay: XIP fragment 251-270 binding compounds – biochemical, small-molecule microarray, fluorescence 635/667 nm, 0.1 µg/mL protein, primary screen (AID 1182); conditions: fluorescent protein binding, 635 nm, higher = more signal, called active from +8 up or from −8 down
# XIP peptide (Xip251-270) = assay: compounds binding XIP fragment 251-270 – biochemical, small-molecule microarray, fluorescence 635/667 nm, 0.5 µg/mL protein, primary screen (AID 1183); conditions: fluorescence 635 nm, higher = more signal
# [12] = blood-stage malaria parasite viability loss – strain 3D7, DAPI fluorescence, 100 nL, primary screen (AID 1184);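 further: parasites grown inside human red blood cells in medium with human serum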; conditions: P. falciparum 3D7 growth, 3 d, higher = more signal
# [13] = biological target: Homeobox protein Hox-A13 (Mus musculus) (UniProt Q62424); assay: disruptors of Hoxa13 oligonucleotide interaction – biochemical, fluorescence polarization, labeled oligonucleotide, primary screen (AID 1185); conditions: Hoxa13:DNA binding, 15 min, higher = more signal, called active from +8 up or from −8 down
# Sequence of Homeobox protein Hox-A13 (Mus musculus) (Q62424 whole entry, looked up): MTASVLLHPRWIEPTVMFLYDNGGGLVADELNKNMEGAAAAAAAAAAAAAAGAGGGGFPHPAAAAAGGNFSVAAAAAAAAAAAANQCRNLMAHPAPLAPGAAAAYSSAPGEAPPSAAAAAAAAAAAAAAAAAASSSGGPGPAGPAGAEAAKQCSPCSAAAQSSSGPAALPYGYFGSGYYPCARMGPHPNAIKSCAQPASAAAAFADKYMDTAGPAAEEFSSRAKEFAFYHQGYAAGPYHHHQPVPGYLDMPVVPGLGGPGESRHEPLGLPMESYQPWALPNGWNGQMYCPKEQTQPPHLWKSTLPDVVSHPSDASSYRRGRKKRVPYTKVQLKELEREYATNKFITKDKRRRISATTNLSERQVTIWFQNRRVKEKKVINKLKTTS
# [14] = blockers of DNA damage checkpoint Chk1 activation – imaging, HeLa, hydroxyurea, phospho-Chk1 antibody, percent positive cells, primary screen (AID 1186); conditions: hydroxyurea-induced phospho-Chk1 immunofluorescence imaging, higher = more signal
# [15] = blockers of DNA damage checkpoint Chk1 activation – imaging, HeLa, hydroxyurea, phospho-Chk1 nuclear intensity, primary screen (AID 1187); conditions: hydroxyurea-induced phospho-Chk1 immunofluorescence imaging, higher = more signal
SMILES,z-score [1],z-score [2],z-score [3],composite z-score [4],z-score [5],z-score [6],z-score [7],z-score [8],z-score [9],composite z-score [10],composite z-score [11],composite z-score (XIP peptide (Xip251-270)),z-score [12],z-score [13],z-score [14],z-score [15]
[N-]=[N+]=Nc1ccccc1[C@@H]1OC(c2ccc(OCCCO)cc2)=N[C@]1(CCS(=O)(=O)c1ccccc1)C(=O)N1CCCCC1,-0.644,1.69 (inactive),-1.66 (inactive),1.06 (inactive),0.687 (inactive),2.08 (inactive),-0.0955 (inactive),-0.933 (inactive),-1.81,-0.202,1.32 (inactive),0.574,-2.23,-2.67 (inactive),0.0919 (inactive),-0.121 (inactive)
COCCCNC(=O)[C@]1(Cc2ccccc2N=[N+]=[N-])N=C(c2ccc(OCCCO)cc2)O[C@@H]1c1ccccc1CN=[N+]=[N-],-0.412,0.0634 (inactive),-2.16 (inactive),0.0785 (inactive),1.83 (inactive),-0.22 (inactive),2.79 (inactive),0.499 (inactive),-2.01,0.283,0.0423 (inactive),0.758,-2.21,-0.242 (inactive),-0.659 (inactive),-0.443 (inactive)
O[C@@H](Cc1ccccc1)[C@@H](/C=C/c1ccccc1)NCc1ccccc1Br,0.13,-6.87 (inactive),0.119 (inactive),-1.05 (inactive),-0.107 (inactive),-0.955 (inactive),0.429 (inactive),-0.21 (inactive),0.115,-0.214,-0.265 (inactive),0.727,0.871,-0.419 (inactive),-0.28 (inactive),0.364 (inactive)
CCCC[C@@H]1C[C@H]1[C@@H](NC(=O)c1ccccc1)c1ccccc1,0.237,1.21 (inactive),-0.694 (inactive),-0.113 (inactive),-0.471 (inactive),0.601 (inactive),0.104 (inactive),0.233 (inactive),-1.07,-0.0289,-0.33 (inactive),-0.302,0.328,-1.46 (inactive),0.072 (inactive),-0.0583 (inactive)
O=C1C2C=CC(C(O)c3ccc(B(O)O)cc3)N(Nc3ccc([N+](=O)[O-])cc3)C2C(=O)N1c1ccccc1 (centres undefined),0.0107,-17.3 (active),-0.307 (inactive),-3.05 (inactive),0.188 (inactive),-22.9 (active),-1.01 (inactive),-0.657 (inactive),-0.423,0.0823,0.432 (inactive),0.208,1.18,-1.63 (inactive),-0.169 (inactive),-0.219 (inactive)
C=CCOC(=O)[C@H]1[C@@H]2C(=O)O[C@@H](c3ccccc3)[C@@H](c3ccccc3)N2[C@@H](c2ccc(OCCOC(=O)[C@H]3C[C@H]4C(=O)N[C@@H](CCCC[N+](C)(C)C)C(=O)N4[C@H]3c3ccc(O)cc3)cc2)[C@]12C(=O)Nc1ccccc12,0.767,-2.24 (inactive),1.31 (inactive),-2.24 (inactive),-0.723 (inactive),0.0539 (inactive),0.402 (inactive),0.0612 (inactive),1.21,0.0325,-0.436 (inactive),0.487,1.04,6.97 (inactive),-0.179 (inactive),-0.219 (inactive)
Cc1ccc(C(C)CC(O)C2C=CC3C(=O)NC(=O)C3N2Nc2ccccn2)o1 (centres undefined),-0.668,0.258 (inactive),-1.19 (inactive),0.936 (inactive),1.04 (inactive),0.735 (inactive),0.168 (inactive),0.215 (inactive),-0.355,-0.127,0.673 (inactive),0.881,0.281,-2.14 (inactive),0.333 (inactive),0.0304 (inactive)
O=C1OCCC=C[C@H]2OC34C=CCN(c5ccc6ccccc6c5)C(=O)[C@H]3N(CCCCCCO)C(=O)[C@@H]4C12 (some centres undefined),0.523,-0.546 (inactive),-0.0449 (inactive),0.401 (inactive),-0.497 (inactive),0.522 (inactive),0.982 (inactive),1.29 (inactive),0.868,-0.0953,-0.0517 (inactive),0.79,0.0888,-5.18 (inactive),0.183 (inactive),0.399 (inactive)
C=C(C(=O)CC[C@H](OC(=O)c1cccnc1)c1ccccc1OCCO)C(C)C,0.3,-0.993 (inactive),-1.5 (inactive),-0.429 (inactive),0.686 (inactive),-0.237 (inactive),0.283 (inactive),0.237 (inactive),-2.14,-0.0994,0.698 (inactive),0.564,-2.3,-4.71 (inactive),0.321 (inactive),0.0728 (inactive)
CC(C)[C@H]1COC(=O)N1C(=O)[C@H]1[C@@H](c2ccccc2)N(c2ccccc2)O[C@@H]1C,0.701,-1.42 (inactive),0.517 (inactive),-0.656 (inactive),0.0694 (inactive),1.46 (inactive),0.166 (inactive),0.703 (inactive),1.41,0.0785,0.223 (inactive),0.267,0.0321,-3.46 (inactive),-0.965 (inactive),-1.2 (inactive)
C#C[C@H]1Oc2ccccc2S(=O)(=O)N2CCC[C@@H]12,-0.87,-0.454 (inactive),-0.482 (inactive),0.112 (inactive),-0.0582 (inactive),-0.0887 (inactive),0.0374 (inactive),-0.29 (inactive),-0.652,-0.299,-0.267 (inactive),-0.286,0.562,-1.15 (inactive),0.528 (inactive),0.526 (inactive)
C=CCN1C(=O)[C@@]2(O[C@@H](CCO)[C@H]([Si](C)(C)c3ccc(OC)cc3)[C@H]2C)c2cc(N3C(=O)COc4ccccc43)ccc21,-6.28,0.445 (inactive),-8.85 (active),0.428 (inactive),-0.258 (inactive),3.31 (inactive),1.09 (inactive),0.338 (inactive),-6.27,-0.031,1.28 (inactive),0.623,-2.68,-4.65 (inactive),-1.39 (inactive),-0.883 (inactive)
CC(C)OC(=O)C1=CCC(c2cccc(Cl)c2)O1 (centres undefined),0.195,-5.96 (inactive),0.242 (inactive),-0.582 (inactive),0.905 (inactive),-2.25 (inactive),-0.138 (inactive),0.143 (inactive),-0.501,-0.197,0.0142 (inactive),0.677,-1.39,-0.554 (inactive),0.147 (inactive),0.0282 (inactive)
COC(=O)c1c(CC[C@@H](CO)NC(=O)Nc2ncn[nH]2)oc(C(=O)Cc2ccccc2)c1C(=O)OC,0.172,-0.62 (inactive),0.059 (inactive),0.593 (inactive),0.55 (inactive),-0.382 (inactive),0.536 (inactive),0.434 (inactive),0.36,-0.0952,0.782 (inactive),0.883,0.654,-2.98 (inactive),0.498 (inactive),-0.15 (inactive)
